Bioassay records (PubChem BioAssay)
nsP2pro primary – Primary qHTS for inhibitors of NSP2Pro chikungunya virus (CHIKV). Polyprotein P1234 (Chikungunya virus (strain S27-African prototype)), Q8JUX6. AID 1964107, 2024. Potency, µM (doses to about 24.9 µM), inactives show top-dose activity change, negative = inhibition, actives largely listed as inhibitors. FRET peptide cleavage, nsP2pro, fluorescence 1 h. 31,000 compounds, 1.1% hits; calls by dose curve; also: nearly all actives have a fitted effect of over 60% in size
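Enzyme 150 nM, substrate 2.5 uM (both final); Tris-HCl 10 mM pH 8.0 + 0.01% Tween 20; cpd up to 25 uM, 7 pts; 15 min preinc., 1 h RT; fluorescence ex 525/em 598.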
* = called active by the depositor; i = inactive; [ ] = dose if it differs, or a comment. The entries come from a sample that favours hits as a whole. % is scaled to controls: 0 for no effect and ±100 for the full control effect; potency is read from the fitted curve at half-maximal effect.

SMILES	nsP2pro primary
CC1=C(C(=O)OCC2CCCCC2)C(c2ccccc2F)CC(=O)N1 (centres undefined)	-8%
COC(=O)C(CC1CCCC1)c1ccc(S(C)(=O)=O)cc1 (centres undefined)	-10%
CCn1cc(S(=O)(=O)N2CCC(c3noc(-c4ccncc4)n3)C2)cn1 (centres undefined)	i
O=C(CC1C(=O)OCCN1Cc1ccccc1)Nc1cccc(C(F)(F)F)c1 (centres undefined)	-16%
COc1cc(/C=C/C(=O)O[C@H]2[C@H](OC(=O)/C=C/c3cc(OC)c(O)c(OC)c3)O[C@H](CO[C@@H]3O[C@H](CO)[C@@H](O)[C@H](O)[C@H]3O)[C@@H](O)[C@@H]2O)ccc1O	-7%[10 µM]
O=C(NCc1ccnc2[nH]ccc12)c1cccc(Br)c1	11µM*
CC[C@@H](CO)NC(=O)[C@@H]1C=C2c3cccc4[nH]cc(c34)C[C@H]2N(C)C1	-6%
CCc1ccc(NS(=O)(=O)c2[nH]ncc2C(=O)OC)cc1	10µM*
CCOc1ccc(C(C)CNC(=O)c2cc3sccc3n2Cc2ccccc2)cc1OCC (centres undefined)	0%
CCSc1ncc(Cl)c(C(=O)N(Cc2ccccc2)Cc2ccco2)n1	-17%
COC(=O)c1ccccc1NC(=O)c1cc2nc(-c3ccccc3)cc(-c3ccccc3)n2n1	-19%
CN(C)c1cccc(-c2nccc(N3CCC(C(N)=O)CC3)n2)c1	i
CCc1c(C(=O)Nc2cc(S(=O)(=O)N(CC)CC)ccc2O)[nH]c(C)c1C(C)=O	-22%
Cc1cccc(C(=O)Nc2ccc3oc(-c4cccc5c(Br)cccc45)nc3c2)c1	-21%
O=C(c1ccc(Cl)cc1)N1CC(CO)C2(CCNCC2)C1 (centres undefined)	7.9µM*
O=C1NC2(CCN(C(=O)c3cccnc3)C2)Oc2ccccc21 (centres undefined)	2%[39.2 µM]
O=C(O)C1CN(Cc2ccc(-c3nc4cc(Cc5ccccc5F)ccc4s3)c(F)c2)C1	-9%[5.1 µM]
Cc1ccc(OCCn2c(CCNC(=O)C3CCC3)nc3ccccc32)cc1	-6%
CN(C)c1cccc(N2CCN(c3nn4c(=O)c5ccccc5nc4s3)CC2)c1	-1%
CCc1ccc(NCc2cc3cc(OC)c(OC)cc3n(CC(=O)Nc3cc(C)ccc3C)c2=O)cc1	10µM*
O=C(NCc1c[nH]c2ncccc12)c1cccnc1	3%[39.2 µM]
CCOc1ccccc1CN1C[C@@H](CO)[C@H](NC(=O)c2cccnc2)C1	0%
Cc1cn2c(N)c(Cl)cc(C(=O)NCC3CCN(CC(C)C)CC3)c2n1	36%
CCc1cc(N2CCOCC(O)(CN3CCCC3)C2)nc(N2CCCC2)n1 (centres undefined)	i
CCN1CCN(c2ncc3c(n2)CCN(Cc2ccc(OC)c(OC)c2)C3)CC1	11µM*
SMILES	nsP2pro primary
C[C@H](N)C(=O)Nc1ccc(Cl)cc1C(=O)c1ccc[nH]1	-4%
CO[C@H]1C(=O)[C@]2(C)[C@@H](OC)C[C@H]3OC[C@@]3(OC(C)=O)[C@H]2[C@H](OC(=O)c2ccccc2)[C@]2(O)C[C@H](OC(=O)[C@H](O)[C@@H](NC(=O)OC(C)(C)C)c3ccccc3)C(C)=C1C2(C)C	9%
COc1ccc(S(=O)(=O)N2C[C@@H](F)C[C@H]2C(=O)N2CCOCC2)cc1	i
C[C@@](Cc1ccc(O)c(O)c1)(NN)C(=O)O	11µM*
CC(=O)N1CC[C@]2(O)CCN(C(=O)CCCc3ccc(F)cc3)C[C@@H]2C1	-3%
Cc1cccc(S(=O)(=O)Nc2cccn3nc(C4CCC4)nc23)c1	17%
CC(C)C[C@H]1C(=O)N2CCC[C@H]2[C@]2(O)O[C@](NC(=O)[C@@H]3C[C@@H]4c5cccc6[nH]cc(c56)C[C@H]4N(C)C3)(C(C)C)C(=O)N12	-12%
O=S(=O)(O)c1ccccc1	-1%
CCc1ccc(Cc2ccc3c(c2)[C@]2(OC3)O[C@H](CO)[C@@H](O)[C@H](O)[C@H]2O)cc1	14%
COc1ccc(Nc2ccc3c(n2)CN(Cc2ccccc2C)C(=O)CO3)cc1	4.5µM*
O=C1COc2nccc(-c3ccccc3F)c2CN1Cc1cc(C(F)(F)F)cc(C(F)(F)F)c1	-19%
C=C(C)C(=O)OC1C(OC(C)=O)/C(C=O)=C\CC/C(CO)=C/C2OC(=O)C(=C)C21 (centres undefined)	1.4µM*
O=C(NCC1CC1)c1nc2c(o1)CCN(CCCc1ccccc1)CC2	10µM*
CCOC(=O)c1ccc2nc(C)cc(Nc3cccc(C(=O)O)c3)c2c1	0%
COc1ccc(OC)c(C(O)C(C)N)c1 (centres undefined)	0%
CN1CC2(CCN(Cc3ccc(-c4ccc(Cl)cc4)o3)C2)OC1=O (centres undefined)	13µM*
Cc1ccc(OCCn2c(CCNC(=O)c3c(F)cccc3F)nc3ccccc32)cc1	-28%
O=C(O)C1=NOC2CN(Cc3cscn3)CC12 (centres undefined)	-12%[39.2 µM]
Cc1ccc(S(=O)(=O)Nc2ccccc2C(=O)Nc2cccc(-c3ccccc3)c2)cc1	-29%
COc1ccc(CNC(=O)c2nc(SCc3ccccc3F)ncc2Cl)cc1	-19%
O=C(NCc1ccc(Cl)cc1)c1ccc2nnc(-c3cc[nH]c3)n2c1	3%
O=[S+]([O-])(c1ccc2c(c1)OCCO2)N1CCN([S+](=O)([O-])c2ccc(F)cc2Cl)CC1	-7%
C[C@@H]1O[C@@H](O[C@H]2[C@H](OC(=O)[C@]34CCC(C)(C)C[C@H]3C3=CCC5[C@@]6(C)C[C@H](O)[C@H](O[C@@H]7O[C@H](CO)[C@@H](O)[C@H](O)[C@H]7O)[C@](CO)(C(=O)O)C6CC[C@@]5(C)[C@]3(C)C[C@H]4O)OC[C@H](O)[C@@H]2O)[C@H](O)[C@H](O)[C@H]1O[C@@H]1OC[C@@H](O)[C@H](O[C@@H]2OC[C@](O)(CO)[C@H]2O)[C@H]1O (some centres undefined)	-6%[5.1 µM]
Cc1csc(NC(=O)c2nc3c(o2)CCN(Cc2ccccc2F)CC3)n1	13µM*
CN(C)c1cccc(-c2cnc(N3CCC(c4ncc[nH]4)CC3)s2)c1	i
SMILES	nsP2pro primary
COc1cccc(CNc2ccc(C(=O)Nc3nccs3)cc2)c1O	i
COc1ccc(C(=O)N2C(C(=O)N3CCCC3)COC23CCN(C(=O)C2CCC2)CC3)cc1 (centres undefined)	-1%
Cc1ncc(CNC(=O)N(CCCl)N=O)c(N)n1	-2%
CC(=O)O[C@H]1CC[C@H]2[C@@H]3CC[C@H]4CC(=O)C=C(C)[C@]4(C)[C@H]3CC[C@]12C	-6%
Cc1ccccc1C(=O)Nc1ccc(NC(=O)c2cccs2)cc1	18%
O=C1Nc2ccccc2/C1=C\c1ccc([N+](=O)[O-])cc1	-9%
COC(=O)c1ccccc1NC(=O)CSc1nc2sc3c(c2c(=O)[nH]1)CCCC3	10µM*
CC(C)CCN1CC2ON=C(C(=O)O)C2C1 (centres undefined)	-3%[39.2 µM]
COC(=O)c1c(NC(=O)/C(C#N)=C/c2ccc(OC)cc2)sc2c1C(C(=O)OC)CC2 (centres undefined)	-8%
COc1cc(O)c(C(CC(=O)N2CCCC(CN3CCCCC3)C2)c2ccc3c(c2)OCO3)c(OC)c1 (centres undefined)	-7%[39.2 µM]
Cc1cc(N[S+](=O)([O-])c2ccc(NC(=O)Cc3ccc4c(c3)CCO4)cc2)no1	4%
COc1ccc(CCC(=O)O)c(O[C@@H]2O[C@H](CO)[C@@H](O)[C@H](O)[C@H]2O)c1	-5%
O=C(NCc1ccccc1Cl)c1ccc2nnc(-c3ccoc3)n2c1	11µM*
C[C@@H](O)[C@H]1C(=O)N2C(C(=O)[O-])=C(SC3Cn4cnc[n+]4C3)[C@H](C)[C@H]12 (some centres undefined)	-26%[5.1 µM]
O=C(OCC#CCSc1nnc(-c2cccc3ccccc23)o1)c1ccc(Cl)c(C(F)(F)F)c1	-2%
Cc1ccc(S(=O)(=O)Nc2ccccc2C(=O)Nc2nc(-c3ccc(Cl)cc3)cs2)cc1	-4%
